Test results reported in PubChem BioAssay (EPA / NIEHS).
Calls of active or inactive are those of the source. How the source made its calls: active means hit-call score of the fitted dose curve at least 0.9, where 1 is the maximum; inactive means score below 0.9.

Test: ATG_TGFb_CIS: Attagene CIS-FACTORIAL HepG2 Assay for human Transforming Growth Factor (TGF) (AID 2282967)
Details: HepG2 Attagene CIS TGFb reporter, mRNA transcription; actives raise or lower the signal
Experimental: ATG_CIS is a cell-based, multiplexed-readout assay that uses HepG2, a human liver cell line, with measurements taken at 24 hours after chemical dosing in a 24-well plate.ATG_TGFb_CIS is one of 52 assay component(s) measured or calculated from the ATG_CIS assay. It is designed to make measurements of mRNA induction, a form of inducible reporter, as detected with fluorescence intensity signals by Reverse transcription polymerase chain reaction (RT-PCR) and Capillary electrophoresis technology.Data from the assay component ATG_TGFb_CIS was analyzed into 1 assay endpoint. This assay endpoint, ATG_TGFb_CIS, was analyzed with bidirectional fitting relative to DMSO as the negative control and baseline of activity. Using a type of inducible reporter, measures of mRNA for gain or loss-of-signal activity can be used to understand the reporter gene at the transcription factor-level as they relate to the gene TGFB1. Furthermore, this assay endpoint can be referred to as a primary readout, because this assay has produced multiple assay endpoints where this one serves a reporter gene function. To generalize the intended target to other relatable targets, this assay endpoint is annotated to the growth factor intended target family, where the subfamily is transforming growth factor beta.
Human liver HepG2 cells are transiently transfected with multiple reporter transcription units (MRTUs) in 6-well plates using FuGene 6 reagent (Roche; 3 ml FuGene/1 mg DNA). The MRTU constructs are regulated by a cis-regulating element (promoter). […] A major difference between the CIS and TRANS system is that in CIS activities of endogenous TFs are measured, whereas the TRANS assay evaluates changes in activities of exogenous, chimeric NR-Gal4 proteins. […] At the end of 24 hour incubation, total RNA was isolated using TriZol reagent (Invitrogen). The isolated RNA is then reverse-transcribed using oligo(dT) primer and Mo-MLV reverse transcriptase (Invitrogen) with DNAse I (Ambion) treatment for 30 min. The one-tenth of the produced cDNA was amplified by PCR using Taq DNA polymerase (Invitrogen) and two reporter sequence-specific primers. The PCR products were fluorescently labeled by primer extension with 6-arboxyfluorescein (6-FAM) 5'-labeled reporter sequence-specific primer (2 min at 95 C, 20 s at 68 C and 10 min at 72 C) and these products were digested with 5U of HpaI (New England Biolabs) for 2h at 37 C. The fragments were purified using Qiaquick PCR columns (Qiagen), analyzed on an ABI 3130xL genetic analyzer (Applied Biosystems) with peak positions identified by using a set of X-rhodamine (ROX)-labeled MapMarker1000 molecular weight standards (BioVentures). The raw capillary electrophoresis data was processed using Attagraph software (Attagene).

| SMILES | outcome | AC50 |
| --- | --- | --- |
| Cc1cc(=O)[nH]c(C(C)C)n1 | inactive |  |
| COC(F)(C(F)F)C(F)(F)F (stereo not given) | inactive |  |
| CC1=CC2C3C=CC(C3)C2C1C (stereo not given) | inactive |  |
| CC(C)(C)c1cc(Cc2cc(C(C)(C)C)c(O)c(C(C)(C)C)c2)cc(C(C)(C)C)c1O | inactive |  |
| CCN(CC)c1ccc(N=Nc2ccccc2)cc1 | inactive |  |
| OC(O)C(F)(F)C(F)(F)F | inactive |  |
| C=CC(=O)OCC(F)(F)C(F)(F)C(F)(F)COC(=O)C=C | inactive |  |
| CC(C)(C)c1cc(CCC(=O)OCC(COC(=O)CCc2cc(C(C)(C)C)c(O)c(C(C)(C)C)c2)(COC(=O)CCc2cc(C(C)(C)C)c(O)c(C(C)(C)C)c2)COC(=O)CCc2cc(C(C)(C)C)c(O)c(C(C)(C)C)c2)cc(C(C)(C)C)c1O | inactive |  |
| NC(=O)C(F)(F)C(F)(F)C(F)(F)C(F)(F)C(N)=O | inactive |  |
| NCC(F)(F)C(F)(F)C(F)(F)C(F)(F)C(F)(F)C(F)(F)F | inactive |  |
| O=C1c2ccccc2C(=O)c2c(Cl)cccc21 | inactive |  |
| C=CC(=O)OCC(F)(F)C(F)(F)C(F)(F)C(F)(F)C(F)(F)C(F)(F)C(F)(F)C(F)F | inactive |  |
| OCC(F)(F)C(F)(F)C(F)(F)CO | inactive |  |
| Cc1ccc2c(c1)OCC(=O)CO2 | inactive |  |
| CCCCCCCCCc1ccc(OCCO)cc1 | inactive |  |
| CCCCCCCCCCCCCC[P+](CCCC)(CCCC)CCCC | inactive |  |
| CO[Si](CCCOCC1CO1)(OC)OC (stereo not given) | inactive |  |
| Oc1ccc2c(c1)CCC2 | inactive |  |
| CCCC(=O)OCC(COC(=O)CCC)OC(=O)CCC | inactive |  |
| CC(=O)CCC(C)C | inactive |  |

| SMILES | outcome | AC50 |
| --- | --- | --- |
| CCCCCCCCCCCCCCCCC | inactive |  |
| O=C=Nc1cccc2c(N=C=O)cccc12 | inactive |  |
| CCCCCC/C=C/CCCCCCCC(=O)O | inactive |  |
| CC(C)=CCCC(C)O (stereo not given) | inactive |  |
| O=c1cccc[nH]1 | inactive |  |
| Cc1cc(O)c(C(C)(C)C)cc1C(C)(C)C |  | 2200 nM (active) |
| CCN=C1C=CC(=C(c2ccc(N(CC)CC)cc2)c2ccc(N(CC)CC)cc2)c2ccccc21 | inactive |  |
| C=C(C)CCCC | inactive |  |
| CC(C)(C)c1cc(CCC(=O)NCCCCCCNC(=O)CCc2cc(C(C)(C)C)c(O)c(C(C)(C)C)c2)cc(C(C)(C)C)c1O | inactive |  |
| CN(N=O)C(=O)N[C@@H]1[C@@H](O)[C@H](O)[C@@H](CO)O[C@@H]1O | inactive |  |
| CCCCOC(=O)[C@H](C)O | inactive |  |
| c1ccc(C[P+](c2ccccc2)(c2ccccc2)c2ccccc2)cc1 | inactive |  |
| O=C(O)C(F)(F)C(F)(F)C(F)(F)OC(F)(F)F | inactive |  |
| CCN(CC)c1ccc2c(c1)Oc1cc(N(CC)CC)ccc1C21OC(=O)c2ccccc21 | inactive |  |
| FC(F)(F)C(F)(F)C(F)(F)CC1CO1 (stereo not given) | inactive |  |
| O=S(=O)(O)CCC(F)(F)C(F)(F)C(F)(F)C(F)(F)F | inactive |  |
| CCCCCCCCCCCCC[N+](C)(C)Cc1ccccc1 | inactive |  |
| CCc1ccc(C)nc1 | inactive |  |
| Cc1ccc(O)cn1 | inactive |  |
| CC(C)C(=O)OCc1ccccc1 | inactive |  |
